# Results taken from PMC5540273 (PLoS ONE, 2017).
# Test system: CDK4-cyclinD1
# Conditions: concentration: 1 μM, replicates: in singlicate; n = 1
# 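Further: KINOMEscan kinase panel screen.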
row,Structure (SMILES),%Inh [%]
1,COc1ccc(Nc2nccc(N3CCC(NC(=O)c4cc5ccccc5s4)C3)n2)cc1 (centres unmarked) [GSK1379738],0
2,Cc1ccc(-c2nc(Nc3ccncc3)c3ccccc3n2)s1 [GSK189015],0
3,Cn1cncc1C(=O)NC1CCN(c2ccnc(Nc3ccc(F)cc3)n2)C1 (centres unmarked) [GSK1379717],0
4,COc1ccc(Nc2nccc(N3CCC(NC(=O)C(C)c4ccc(Cl)cc4)C3)n2)cc1 (centres unmarked) [GSK1379735],0
5,COc1nccc(-c2c(-c3ccc(F)cc3)ncn2CCCN2CCOCC2)n1 [SB-282852],44
6,Cc1ccccc1Cn1ccn2c(=O)cc(N3CCOCC3)nc12 [GSK2269905],0
7,CS(=O)(=O)CCNCc1nc(-c2ccc3ncnc(Nc4ccc5c(cnn5Cc5ccccc5)c4)c3c2)cs1.Cl.Cl [GW569716],41
8,O=C1NC(=O)C(c2ccc(Cl)cc2)=C1Nc1ccc(O)cc1 [SB-340867],0
9,Cc1cccc2c(-c3ccncn3)c(-c3ccc(F)cc3)nn12 [GW515532],0
10,Cn1cncc1-c1cc2c(Nc3ccc(OCc4ccccc4)cc3)ncnc2cn1 [GW281179],0
11,CCn1c(-c2ccccc2)nc2cnccc21 [SB-733416],0
12,Nc1ncnc2occ(-c3ccc4c(c3)CCN4C(=O)Cc3cc(F)ccc3F)c12 [GSK2645446],0
13,c1ccc(-c2ccnc3[nH]ccc23)cc1 [SB-693578],0
14,O=C(Nc1n[nH]c2cc(-c3ccsc3)ccc12)C1CC1 [SB-732932],14
15,COc1ccc(Nc2nccc(NCCNC(=O)Nc3cc(C)ccc3C)n2)cc1 [GSK1379899],0
16,Cc1ccc(NC(=O)Nc2ccccc2F)cc1-c1ccc(C(=O)Nc2ccncc2)cc1 [GSK1398477],0
17,Cl.Cl.Cl.N#Cc1ccc(CCNc2nccc(-c3cccc(CN4CCNCC4)c3)n2)cc1 [GSK2137462],0
18,O=C1NC(=O)C(c2ccc(Cl)cc2)=C1Nc1cccc(Cl)c1 [SB-317651],12

row,Structure (SMILES),%Inh [%]
1,Cc1ccccc1-c1cc(-c2c[nH]nc2-c2ccccn2)ccn1 [GW680061],0
2,Fc1ccc(-c2nc3n(c2-c2ccncc2)CCS3)cc1 [GI98581],0
3,CC(C)c1ccc(O)cc1Nc1ccnc2ccc(C(F)(F)F)cc12 [GW482059],85
4,CC(=O)c1cccc(NC(=O)NC2CCN(c3ccnc(Nc4ccc(F)cc4)n3)C2)c1 (centres unmarked) [GSK1379710],0
5,Cc1nccc(-c2c(-c3ccc(F)cc3)ncn2CCCN2CCOCC2)n1.Cl [SB-282975],14
6,O=C(Nc1n[nH]c2nc(-c3ccco3)c(Br)cc12)C1CCN(Cc2ccccc2)C1.O=C(O)[C@H](O)[C@@H](O)C(=O)O (centres unmarked) [SB-742034],0
7,O=c1cc(N2CCOCC2)nc2n(Cc3cccc(Cl)c3Cl)c3ccccc3n12 [GSK2299009],0
8,Cn1cnc2c(N)ncnc21 [SKF-97623],19
9,CNCc1ccc2nc(NC(=O)c3ccc(C(C)(C)C)cc3)cn2c1,14
10,COc1ccc(CSc2nnc(-c3ccc4nccn4c3)o2)cc1C(F)(F)F,7
11,O=C(Nc1n[nH]c2nc(-c3cccs3)c(Br)cc12)C1CCCC1 [SB-743341],11
12,Nc1nccc(-c2c(-c3ccc(F)cc3)ncn2C2CCN(Cc3ccccc3)CC2)n1 [SB-219980],0
13,Cc1ccc(NC(=O)Nc2ccc(Cl)c(C(F)(F)F)c2)cc1-c1ccc(C(=O)Nc2ccncc2)cc1 [GSK1398470],0
14,COc1ccc(CSc2nnc(-c3ccc4c(c3)CCO4)o2)cc1,0
15,NS(=O)(=O)c1cccc(N/C=C2\C(=O)Nc3ccc(S(=O)(=O)Cc4c(Cl)cccc4Cl)cc32)c1 [GSK398099],0
16,CNc1nc(-c2ccc3c(N)n[nH]c3c2)cc(N2C[C@@H](C(=O)NC3CCCCC3)OC[C@H]2C)n1 [GSK2375584],3
17,COC(=O)c1cccc(NC(=O)NC2CCN(c3ccnc(Nc4ccc(OC)cc4)n3)C2)c1 (centres unmarked) [GSK1379746],34
